Compound activity: PubChem, National Center for Advancing Translational Sciences (NCATS)
Rows were chosen to be rich in hits. Some 19% of all compounds tested hit in one or more screens of this group.
HT1080 IDH1KD tx: HT-1080 IDH1 knockdown cell toxicity (counter line). 360,000 tested, 2% active. Potency, µM (series often up to 46.1 µM), for the others: top-dose activity, negative = toxicity, usual class: cytotoxic. HT-1080 IDH1 knockdown viability, ATP luminescence, 48 h;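 also: 0% = DMSO wells and -100% = cell-free medium wells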
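Luminescent ATP read-out (CellTiter-Glo, 10 min at room temperature) after 48 h compound exposure at 37 °C gave viability of IDH1-knockdown HT-1080 cells. Activity was normalised to DMSO and cell-free wells, then fitted as concentration-response curves.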
KB-3-1 tox: kills parental KB-3-1 adenocarcinoma cells. Potency, µM (top dose mostly 46.1 µM), most hits filed as cytotoxic. 400,000 tested, 1.4% active. KB-3-1 viability, CellTiter-Glo ATP luminescence, 72 h; also: nearly all actives have a fitted effect of over 60% in size
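Parental KB-3-1 adenocarcinoma cells in phenol-red-free DMEM with 10% FBS were pin-treated with compounds at several concentrations, incubated 72 h at 37 °C, and viability read by CellTiter-Glo luminescence; concentration-effect curves were fitted after normalization.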
HT1080NT lethal: kills 2HG-producing HT-1080-NT fibrosarcoma cells; HT-1080-NT fibrosarcoma viability, CellTiter-Glo ATP luminescence, 48 h; Potency, µM (series often up to 46.1 µM), without a hit: at the highest dose activity, negative = less viability, most hits filed as cytotoxic; 360,000 tested, 1.6% active;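 also: NT is the 2HG producing partner of a matched IDH1 knockdown line; 0% = DMSO-treated cells and -100% = media-only wells without cells; nearly all actives have a fitted effect of over 55% in size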
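Toxicity toward the 2HG-producing NT line was scored as %Activity, normalised to DMSO and no-cell wells, from CellTiter-Glo luminescence after 48 hours' treatment.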
KB-V1 MDR tox: kills drug-selected multidrug resistant KB-V1 cells. 400,000 tested, 3.4% active. KB-V1 MDR cells viability, CellTiter-Glo, 72 h. Potency, µM (titrated, usually from 46.1 µM), hits mostly cytotoxic; also: nearly all actives have a fitted effect of over 60% in size
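In this primary screen, KB-V1 cells overexpressing P-gp are incubated with library compounds (lowest to highest concentration) for 72 h at 37 degrees C before a luminescent ATP viability read.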
TDP1 cell noCPT: qHTS for Inhibitors of human tyrosyl-DNA phosphodiesterase 1 (TDP1): qHTS in cells in absence of CPT; DT40 Tdp1-/- hTDP1 cells, no CPT, ATP luminescence, 48 h; Potency, µM (doses to about 46.2 µM), for inactives: top-dose activity change, negative = growth inhibition, most hits filed as inhibitors; 420,000 tested, 15% active; AID 686978, 2013; also: nearly all actives have a fitted effect of over 55% in size
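Cells were dispensed at 400 per well, compounds added by pin tool, plates incubated ≥48 hr at 37 °C, then CellTiter-Glo added for 30 min at room temperature before luminescence reading. Line: DT40 Tdp1-/- complemented with hTDP1; camptothecin omitted.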
DT40 TDP1 CPT: DT40-hTDP1 cell growth loss with CPT | chicken DT40 Tdp1-/-;hTDP1 cells + 20 nM CPT, ATP luminescence, 48 h | Potency, µM (titrated, usually from 46.2 µM), for inactives: at the top dose activity change, negative = growth inhibition, most hits filed as inhibitors | 420,000 tested, 12% active; also: nearly all actives have a fitted effect of over 55% in size
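Cell growth measured by CellTiter-Glo luminescence after a minimum 48 h, 37 C compound exposure with 20 nM CPT in Tdp1-knockout DT40 cells stably expressing hTDP1, seeded 400/well; qHTS titration format.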
An asterisk follows results filed as active; i = inactive; ? = inconclusive; . = no result shown; ! = not active in a repeat. Calls follow the shape of the dose curve; as a rule, active = well fitted curve in the direction sought with a large enough effect; inconclusive = small, poorly fitted or top-dose-only effect, or another doubt; inactive = no such curve, though single readings can be large; an effect the other way counts as inactive or inconclusive. Unless noted, % is scaled to controls: 0 for no effect and ±100 for the full control effect; potency is read from the fitted curve at half-maximal effect.

SMILES | HT1080 IDH1KD tx | KB-3-1 tox | HT1080NT lethal | KB-V1 MDR tox | TDP1 cell noCPT | DT40 TDP1 CPT
COc1cccc(CNC(=O)NCc2noc3ccc(C)cc23)c1 | . | i | . | i | ? | ?
COc1ccc(CCN2C(=O)N(c3ccc(F)cc3)C(=O)C2CC(=O)Nc2ccc(OC)cc2)cc1 (stereo not drawn) | . | i | . | i | ? | 11.6µM*
Cc1ccc(S(=O)(=O)C2(C(=O)Nc3ccc(C)c(Cl)c3)CC2)cc1 | . | i | . | i | ? | -22.0%
O=C(NCc1nnc(SCc2ccc(C(F)(F)F)cc2)n1-c1ccccc1)C12CC3CC(CC(C3)C1)C2 | -12.9% | ? | -3.2% | 16.4µM* | 13µM* | ?
NC(=O)c1c(NC(=O)CSc2nnc(Cc3ccccc3)n2Cc2ccco2)sc2c1CCC2 | ? | i | -4.7% | 14.6µM* | -13.3% | ?
CCc1ccc(NC(=O)C2CCN(S(=O)(=O)c3c(C)noc3C)CC2)cc1 | -9.7% | i | -19.5% | ? | 18.4µM*! | ?
CCN(C(=O)CN1C(=O)/C(=C/c2ccccc2)SC1=S)C1CCS(=O)(=O)C1 (stereo not drawn) | -2.9% | i | -2.0% | i | ? | 23.1µM*
CC1CCCCN1C(=O)COc1ccc(F)cc1 (stereo not drawn) | 0.9% | i | 3.2% | i | 9.6% | -4.1%
CC1Nc2ccccc2C(=O)N1NS(=O)(=O)c1ccccc1 (stereo not drawn) | 6.3% | i | 7.9% | i | -11.7% | -2.9%
COC(=O)N1CCC2(CCN(C(=O)Nc3cccc(C#N)c3)CC2)CC1 | . | . | . | . | -22.0% | 5.9%
CC(=NO)C1CCC2C3CCC4=CC(=NO)CCC4(C)C3C(=O)CC12C (stereo not drawn) | -9.2% | ? | -1.4% | i | 16.4µM* | 13µM*
CN(C)c1ccc(-c2ccnc3c2CC(C)(C(=O)Nc2ccc(F)c(Cl)c2)O3)cc1 (stereo not drawn) | 29.1% | i | 26.6% | i | ? | ?
CN(C)c1ccc(-c2[nH][nH]c(=O)c2NC(=O)c2ccccn2)cc1 | 20.6µM* | i | ? | i | ? | ?
O=S(=O)(Nc1cc(F)ccc1F)c1ccc2[nH]c3c(c2c1)CCCC3 | . | i | . | i | ? | ?
COc1ccc(CCC(=O)O)c(C(CC(=O)O)C(=O)O)c1OS(=O)(=O)c1ccc(C)cc1 (stereo not drawn) | 5.4% | ? | 11.2% | i | -15.8% | -2.6%
C=CCSc1nsc(NC(=O)Nc2ccc(F)cc2)n1 | 2.91µM* | ? | 16.4µM* | 20.6µM* | 3.26µM* | 18.4µM*
CCCCn1c(=N)n(CC(O)c2ccccc2)c2ccccc21 (stereo not drawn) | -11.2% | ? | -18.5% | ? | 23.1µM* | 14.6µM*
CCOc1ccccc1Nc1cc(C)nc2ccccc12 | -14.9% | i | -5.0% | ? | ? | 18.4µM*
CC1CCN(S(=O)(=O)c2cc(C(=O)N3CCN(c4cccc(Cl)c4)CC3)n(C)c2)CC1 | . | 16.4µM* | . | i | 18.4µM* | ?
COc1cc(/C=C/c2ccc3c(Br)cc(Br)c(O)c3n2)ccc1O | ? | ? | ? | i | 5.17µM* | 3.26µM*
